Measurements from PubChem BioAssay (NCI).
This is part of a sample that, as a whole, favours compounds with a hit. Of some 79,000 tested, about 15% had one in any assay. No stated cut-off is given here; in the data, active means growth inhibition above about 70%; inactive means the rest.

Tests used:
[1] = NCI Yeast Anticancer Drug Screen. Data for the rad50 strain (AID 155);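 further: 0% = growth of vehicle-only cultures of the same strain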; settings: S. cerevisiae rad50 strain growth inhibition; at 50.0 µM; hits give high values
Summary of the method: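 Inhibition values express reduced yeast growth in compound-treated cultures relative to vehicle-treated controls.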

[2] = NCI Yeast Anticancer Drug Screen. Data for the mec2-1 strain (AID 157); settings: S. cerevisiae mec2-1 strain, at 50.0 µM, hits give high values
Summary of the method: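 Mutant yeast (mec2-1) grown with compound; growth inhibition relative to vehicle control reported.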

[3] = NCI Yeast Anticancer Drug Screen. Data for the sgs1 mgt1 strain (AID 161);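 further: 0% = growth of cultures given vehicle only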; settings: S. cerevisiae sgs1 mgt1 strain, at 50.0 µM, hits give high values
Summary of the method: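 Compounds are added to genetically altered yeast, and growth is compared with cultures given vehicle alone to give percent inhibition.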

[4] = NCI Yeast Anticancer Drug Screen. Data for the cln2 rad14 strain (AID 165);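 further: 0% = growth equal to vehicle treated cultures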; settings: S. cerevisiae cln2 rad14 strain, at 50.0 µM, hits give high values
Summary of the method: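 Readout is yeast growth inhibition versus vehicle-treated controls, using a strain with cln2 and rad14 alterations exposed to compound.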

[5] = NCI Yeast Anticancer Drug Screen. Data for the bub3 strain (AID 167); settings: S. cerevisiae bub3 mutant strain, at 50.0 µM, hits give high values
Summary of the method: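 Steps: expose the mutant yeast strain to compound; grow alongside vehicle-treated cultures; measure growth; express inhibition against the vehicle cultures.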

[6] = NCI Yeast Anticancer Drug Screen. Data for the mlh1 rad18 strain (AID 175); settings: S. cerevisiae mlh1 rad18 strain growth inhibition; at 50.0 µM; hits give high values
Summary of the method: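 Genetically defined yeast (DNA repair-deficient) exposed to compounds; growth inhibition determined relative to vehicle.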

Measured: growth inhibition

CNn1c(C)n[nH]c1=O
inactive: [1] 4.95% | [2] -15.8% | [3] 10.4% | [4] 20.6% | [5] 3.4% | [6] 17.1%

CC(C)=C(Cl)c1c(C)cc(C)c(CC(N)=O)c1C
inactive: [1] -14.1% | [2] -3.75% | [3] -8.15% | [4] -27.2% | [5] -9.95% | [6] 10.1%

COc1ccc(/C(Br)=C2\OC(=O)c3ccccc32)cc1
inactive: [1] -7.95% | [2] -19.9% | [3] -13.4% | [4] -35.1% | [5] 18.4% | [6] -6.9%

CC(Oc1cc(Cl)c(Cl)cc1Cl)C(=O)NC(Cc1ccccc1)C(=O)O (stereo not given)
inactive: [1] 8.5% | [2] 9.45% | [3] 13.5% | [4] 25.6% | [5] -0.45% | [6] 5.8%

O=S(=O)(Nc1nc2ccccc2nc1Nc1cccc2ccccc12)c1ccccc1
inactive: [1] -1.3% | [2] -5.05% | [3] 3.8% | [4] -13.5% | [5] -10.9% | [6] -26.4%

Nc1nc(-c2ccccc2)c(N=Nc2cccc(Cl)c2)s1
inactive: [1] -10.7% | [2] -4% | [3] -11.4% | [4] -48% | [5] -2% | [6] -10.8%

OCC(O)C(O)C(CN=Cc1ccccc1O)N=Cc1ccccc1O (stereo not given)
inactive: [1] 5.05% | [2] 1% | [3] 3% | [4] -26.1% | [5] 12.9% | [6] -2.45%

NC(=O)C1CCCC1
inactive: [1] -3.3% | [2] 2.1% | [3] -5.25% | [4] 14.1% | [5] 23.4% | [6] -5.05%

CC1(N)CCC(C(C)(C)N)CC1 (stereo not given)
inactive: [1] 28.1% | [2] -8.75% | [3] 10.8% | [4] -30.3% | [5] 2.35% | [6] 8.8%

Ic1ccc(N=Nc2ccccc2)cc1
inactive: [1] -8% | [2] -11.9% | [3] -5.35% | [4] -70.3% | [5] 25.3% | [6] -12.5%

CC(C)c1ccc(C(=O)OCCBr)cc1
inactive: [1] 18.7% | [2] -11.4% | [3] 16.2% | [4] -3.1% | [5] 1.7% | [6] 1.25%

Cc1ccc(NC(=O)C(=O)C(C#N)c2nc(-c3ccc(-c4ccccc4)cc3)cs2)c(C)c1 (stereo not given)
inactive: [1] 8% | [2] -2.75% | [3] 19.4% | [4] 28.4% | [5] 4.75% | [6] -10.1%

CC(C)CNC(=O)Nc1ccccc1C(F)(F)F
inactive: [1] -6.5% | [2] -8.4% | [3] -23.6% | [4] -4.55% | [5] 7.7% | [6] -14.4%

O=C(CSCSCC(=O)Nc1ccc(C2=NCCN2)cc1)Nc1ccc(C2=NCCN2)cc1
inactive: [1] 35% | [2] 18.4% | [3] 36.6% | [4] -6.1% | [5] 17.9% | [6] 19.9%

CCOC(=O)CN(c1scc(-c2ccccc2)c1C(=O)OCC)S(=O)(=O)c1ccc(C)cc1
inactive: [1] -15.7% | [2] -28.6% | [3] 0.05% | [4] -57.6% | [5] -2.7% | [6] 0.85%

CN(C)c1ccc(SSc2ccc(N(C)C)cc2)cc1
inactive: [1] -6.9% | [2] -20.6% | [3] 3.2% | [4] -3.9% | [5] 6.55% | [6] 1.25%

N#CCCCCCCCCCCC(=O)O
inactive: [1] -24.6% | [2] -55.9% | [3] 1.95% | [4] 1.45% | [5] -59.4% | [6] -10.2%

CC(=O)Nc1nnc(C)o1
inactive: [1] -0.85% | [2] -3.5% | [3] -1.55% | [4] -40.6% | [5] 10.3% | [6] -2.05%

CC(C)=CC(=O)n1nc2c(c1CC(C)C)C(=O)C(Nc1ccccc1)=CC2=O
inactive: [1] 35.1% | [2] 3.25% | [3] 21% | [4] 24.8% | [5] 1.3% | [6] 27.4%

O=C(O)c1cscc1-c1ccccc1
inactive: [1] 2.5% | [2] -0.05% | [3] -6.9% | [4] -19.9% | [5] -12.1% | [6] 3.6%
